# Data published in paper PMC4102417.
# System: murine 3T3 fibroblasts
# Assay: primary screen, percent viability or growth; higher = less effect of the substance
# Experimental: Similarly, for measuring the cytotoxicity concentration (CC50) for 3T3 fibroblast cells, cultures were incubated with drugs for 72 hours and developed using Alamar Blue (Alamar Biosciences Inc, Sacramento, CA) as previously described.
row,Structure (SMILES),Mammalian (3T3) cell % growth at 10 uM
1,CC1CCC2(NC1)OC1CC3C4CCC5CC(O)CCC5(C)C4CCC3(C)C1C2C.Cl (stereo not shown),100%
2,COC(=O)CC[C@@H](C)[C@H]1CC[C@H]2[C@@H]3CC[C@@H]4C[C@H](O)CC[C@]4(C)[C@H]3C[C@H](O)[C@]12C,100%
3,NS(=O)(=O)c1cc(C(=O)O)c(NCc2ccco2)cc1Cl,79.1%
4,CCC1(O)CC2CN(CCc3c([nH]c4ccccc34)C(C(=O)OC)(c3cc4c(cc3OC)N(C)C3C(O)(C(=O)OC)C(OC(C)=O)C5(CC)C=CCN6CCC43C65)C2)C1.O=S(=O)(O)O (stereo not shown),36.2%
5,COc1c(O)cc2oc3cc(O)c(CC=C(C)C)c(O)c3c(=O)c2c1CC=C(C)C,5.5%
6,CC(C)c1c(O)ccc2c1CC[C@H]1C(C)(C)CCC[C@]21C,67.4%
7,C#C[C@]1(O)CC[C@H]2[C@@H]3CCC4=Cc5oncc5C[C@]4(C)[C@H]3CC[C@@]21C,90.2%
8,CN(C)CCCN1c2ccccc2Sc2ccc(Cl)cc21,99.3%
9,CCCOc1ccc2nc(NC(=O)OC)[nH]c2c1,52.8%
10,CC(=O)N1CCN(c2ccc(OC[C@H]3CO[C@](Cn4ccnc4)(c4ccc(Cl)cc4Cl)O3)cc2)CC1,100%
11,CN(C)CCCN1c2ccccc2Sc2ccccc21.Cl,98.7%
12,COc1cc(O)c(C(=O)/C=C/c2ccc(O)c(OC)c2)c(OC)c1,10.2%
13,C[C@@H]1C[C@@H]([C@H](O)CC2CC(=O)NC(=O)C2)C(=O)[C@@H](C)C1,36.9%
14,CCN(CC)CCOc1ccc(C(=C(Cl)c2ccccc2)c2ccccc2)cc1,100%
15,CC(Cc1cccc(C(F)(F)F)c1)NCCOC(=O)c1ccccc1 (stereo not shown),96.6%
16,COc1cc(O)c2c(c1)C(=O)c1cc(C)cc(O)c1C2=O,96.8%
17,C=C1C2CCC3(C)C(c4ccoc4)OC(=O)CC13OC1CC(OC(C)=O)C(C)(C)C(CC(=O)OC)C12C (stereo not shown),84.1%
18,CC[C@@H](C(=O)[C@@H](C)[C@@H](O)[C@H](C)CCc1ccc(C)c(O)c1C(=O)O)[C@H]1O[C@](CC)([C@H]2CC[C@](O)(CC)[C@H](C)O2)C[C@@H]1C,50.1%
19,CN1CCc2c(c3ccccc3n2Cc2ccccc2)C1.O=S(=O)(O)c1cccc2c(S(=O)(=O)O)cccc12,100%
20,COc1cc(OC)c2c(=O)c(OC)c(-c3ccc(OC)c(OC)c3)oc2c1,43.3%

row,Structure (SMILES),Mammalian (3T3) cell % growth at 10 uM
1,Cl.OC(c1cc(C(F)(F)F)nc2c(C(F)(F)F)cccc12)C1CCCCN1 (stereo not shown),94.7%
2,CC1(C)C(=O)C=CC2(C)C1CC(=O)C1(C)C2CCC2(C)C(c3ccoc3)OC(=O)C3OC321 (stereo not shown),75.8%
3,CSc1ccc2c(c1)N(CCC1CCCCN1C)c1ccccc1S2 (stereo not shown),45.7%
4,COc1cc(O)c(C(=O)/C=C/c2ccc(OC)c(O)c2)c(OC)c1,6%
5,COc1ccc2c(c1)OC/C(=C/c1ccc(OC)c(O)c1)C2=O,8.8%
6,CC(C)C[C@H]1C(=O)N2CCC[C@H]2[C@]2(O)O[C@](NC(=O)[C@@H]3C=C4c5cccc6[nH]c(Br)c(c56)C[C@H]4N(C)C3)(C(C)C)C(=O)N12.CS(=O)(=O)O,92.1%
7,COC(=O)[C@H]1[C@H]2C[C@@H]3c4[nH]c5cc(OC)ccc5c4CCN3C[C@H]2C[C@@H](OC(=O)c2cc(OC)c(OC)c(OC)c2)[C@@H]1OC,100%
8,Cl.NCC(=O)c1ccccc1,85.5%
9,COc1cc2ccc(=O)oc2c(O)c1O,100%
10,COC(=O)CCC(C)C1CCC2C3C(O)CC4CC(O)CCC4(C)C3CC(O)C12C (stereo not shown),81%
11,CC[C@@H]1/C=C/C=C/C[C@H](C)[C@@H](O)[C@](C)(O)C(=O)[C@H](C)[C@@H](O)[C@H](C)C(=O)[C@H](C)[C@@H](O)[C@H](C)/C=C/C(=O)O[C@H]2[C@@H](C)[C@@H](CC1)O[C@@]1(CC[C@@H](C)[C@@H](C[C@@H](C)O)O1)[C@@H]2C,57.7%
12,CNc1ccc(C(=O)CC(O)CCC(C)C2OC(=O)CC(O)CC(=O)CC(O)CC(O)CC(O)CC(O)CC3(O)CC(O)C(C(=O)OC)C(CC(O[C@@H]4O[C@H](C)[C@@H](O)[C@H](N)[C@@H]4O)/C=C/C=C/C=C/C=C\C=C/C=C/C=C/C2C)O3)cc1 (stereo partly shown),97.3%
13,COc1ccc(CCN2CCC(Nc3nc4ccccc4n3Cc3ccc(F)cc3)CC2)cc1,100%
14,C[C@H]1COC2=C1C(=O)C(=O)c1c2ccc2c1CCCC2(C)C,87%
15,CNCCC(Oc1ccc(C(F)(F)F)cc1)c1ccccc1.Cl (stereo not shown),100%
16,COc1ccc2[nH]cc(CCN)c2c1.Cl,24.2%
17,NCCc1ccc(O)c(O)c1,2.4%
18,CCOc1ccc(Cc2nccc3cc(OCC)c(OCC)cc23)cc1OCC,95.1%
19,COc1cc2c(cc1OC)C1C(=O)c3c(cc4c(c3O)C=CC(C)(C)O4)OC1CO2 (stereo not shown),34.3%
20,CN1CCC(=C2c3ccccc3CCc3sccc32)CC1.O=C(O)CC(O)C(=O)O,86.5%
